Test results taken from article PMC7862700, “An all-to-all approach to the identification of sequence-specific readers for epigenetic DNA modifications on cytosine”.

Assays:
Assay in all cases: DAPPL (digital affinity profiling via proximity ligation, sequencing); 10 mM Tris-HCl pH 7.5, 50 mM NaCl, 1 mM DTT, 4% glycerol, room temperature, 30 min; GST-TFs on glutathione beads, 16-mer random dsDNA library, 0.1% formaldehyde crosslink after washing; high values mean tight binding
FLI1 = biological target: T1, FLI1 (Homo sapiens, UniProt Q01543 1-452); conditions: protein: recombinant; tags: N-terminal GST; dsDNA, one strand shown
T1 sequence: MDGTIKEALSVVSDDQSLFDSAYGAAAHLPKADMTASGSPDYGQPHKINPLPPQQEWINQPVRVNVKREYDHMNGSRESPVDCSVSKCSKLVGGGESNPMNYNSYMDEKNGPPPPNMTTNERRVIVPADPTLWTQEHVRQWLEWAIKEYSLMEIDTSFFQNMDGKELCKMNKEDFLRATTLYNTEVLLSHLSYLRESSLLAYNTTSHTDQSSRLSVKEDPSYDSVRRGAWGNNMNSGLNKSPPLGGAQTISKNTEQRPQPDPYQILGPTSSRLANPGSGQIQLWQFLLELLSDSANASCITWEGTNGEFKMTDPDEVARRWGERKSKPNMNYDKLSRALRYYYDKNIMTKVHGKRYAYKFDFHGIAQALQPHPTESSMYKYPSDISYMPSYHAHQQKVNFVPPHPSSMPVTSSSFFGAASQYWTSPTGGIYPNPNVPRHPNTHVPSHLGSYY
Summary of the method: (§1)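 Binding signal is each hexamer's read frequency for a factor divided by its frequency in the tag-only sample. The factors were GST-fused human transcription factors from yeast, captured on glutathione beads, DNA-barcoded and pooled with that sample. Pools were incubated with 200 nmole of a random double-stranded 16-mer DNA library in Tris/NaCl/DTT/glycerol buffer at room temperature for 30 min, then washed, crosslinked with 0.1% formaldehyde, proximity-ligated with BsaI/T4 ligase (1 h, 37 °C), PCR-amplified and sequenced on an Illumina NextSeq500.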

ELK1 = biological target: T2, ELK1 (Homo sapiens, UniProt P19419 1-428); conditions: protein: recombinant; tags: N-terminal GST; dsDNA, one strand shown
T2 sequence: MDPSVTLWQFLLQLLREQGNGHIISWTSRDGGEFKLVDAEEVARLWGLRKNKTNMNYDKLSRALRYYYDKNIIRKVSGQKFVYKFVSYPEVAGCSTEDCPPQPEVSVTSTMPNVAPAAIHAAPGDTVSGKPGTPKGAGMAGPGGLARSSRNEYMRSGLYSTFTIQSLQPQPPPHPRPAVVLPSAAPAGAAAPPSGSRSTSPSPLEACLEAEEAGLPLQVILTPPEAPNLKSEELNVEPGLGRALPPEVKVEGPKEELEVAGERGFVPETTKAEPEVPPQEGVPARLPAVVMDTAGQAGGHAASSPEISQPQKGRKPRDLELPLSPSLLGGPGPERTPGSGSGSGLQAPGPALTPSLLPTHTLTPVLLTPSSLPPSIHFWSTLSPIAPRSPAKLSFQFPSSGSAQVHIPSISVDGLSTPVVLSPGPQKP
Summary of the method: as §1

GABPA = biological target: T3, GABPA (Homo sapiens, UniProt Q06546 1-454); conditions: protein: recombinant; tags: N-terminal GST; dsDNA, one strand shown
T3 sequence: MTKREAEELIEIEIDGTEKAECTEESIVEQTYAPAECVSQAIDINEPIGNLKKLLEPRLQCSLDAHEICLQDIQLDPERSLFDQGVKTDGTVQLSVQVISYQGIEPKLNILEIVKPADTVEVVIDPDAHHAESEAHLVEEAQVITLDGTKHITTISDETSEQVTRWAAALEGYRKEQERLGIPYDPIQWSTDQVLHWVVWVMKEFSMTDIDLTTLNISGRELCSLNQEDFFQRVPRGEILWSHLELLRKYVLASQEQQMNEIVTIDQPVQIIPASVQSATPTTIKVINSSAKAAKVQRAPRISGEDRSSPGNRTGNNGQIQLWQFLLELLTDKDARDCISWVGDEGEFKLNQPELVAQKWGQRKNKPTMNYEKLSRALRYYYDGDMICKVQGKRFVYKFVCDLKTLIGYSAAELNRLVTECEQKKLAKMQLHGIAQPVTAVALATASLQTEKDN
Summary of the method: as §1

ERG = biological target: T4, ERG (Homo sapiens, UniProt P11308 1-479); conditions: protein: recombinant; tags: N-terminal GST; dsDNA, one strand shown
T4 sequence: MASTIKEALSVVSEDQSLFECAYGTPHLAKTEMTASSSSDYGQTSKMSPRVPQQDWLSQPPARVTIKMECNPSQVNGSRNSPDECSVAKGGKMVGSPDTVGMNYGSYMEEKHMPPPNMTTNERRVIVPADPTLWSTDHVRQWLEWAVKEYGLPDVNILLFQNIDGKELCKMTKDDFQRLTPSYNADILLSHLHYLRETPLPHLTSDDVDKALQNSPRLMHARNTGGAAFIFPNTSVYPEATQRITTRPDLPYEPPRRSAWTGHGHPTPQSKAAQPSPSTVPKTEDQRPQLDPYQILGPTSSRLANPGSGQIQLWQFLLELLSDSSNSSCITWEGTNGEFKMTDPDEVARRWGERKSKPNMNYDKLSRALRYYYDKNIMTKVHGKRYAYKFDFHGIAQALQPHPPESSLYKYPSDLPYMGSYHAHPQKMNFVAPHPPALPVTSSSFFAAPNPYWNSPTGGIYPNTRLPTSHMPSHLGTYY
Summary of the method: as §1

ELF1 = ELF1 (Homo sapiens, UniProt P32519 1-619); conditions: protein: recombinant; tags: N-terminal GST; dsDNA, one strand shown
ELF1, sequence (P32519 whole entry): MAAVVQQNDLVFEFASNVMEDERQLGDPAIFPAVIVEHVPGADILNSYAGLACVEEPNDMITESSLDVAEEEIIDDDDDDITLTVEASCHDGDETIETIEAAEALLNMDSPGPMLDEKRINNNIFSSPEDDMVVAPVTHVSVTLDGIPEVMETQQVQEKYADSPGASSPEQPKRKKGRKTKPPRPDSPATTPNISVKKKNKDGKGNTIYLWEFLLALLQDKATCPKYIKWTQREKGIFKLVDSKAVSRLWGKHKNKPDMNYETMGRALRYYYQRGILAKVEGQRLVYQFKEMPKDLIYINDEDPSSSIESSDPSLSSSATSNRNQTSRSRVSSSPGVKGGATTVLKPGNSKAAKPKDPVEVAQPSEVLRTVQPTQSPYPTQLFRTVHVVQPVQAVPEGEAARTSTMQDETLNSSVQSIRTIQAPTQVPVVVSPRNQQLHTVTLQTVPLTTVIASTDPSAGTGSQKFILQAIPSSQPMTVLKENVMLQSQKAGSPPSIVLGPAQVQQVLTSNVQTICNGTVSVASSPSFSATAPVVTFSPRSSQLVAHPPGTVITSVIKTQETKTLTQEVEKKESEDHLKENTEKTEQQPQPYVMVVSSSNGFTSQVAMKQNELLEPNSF
Summary of the method: as §1

EHF = biological target: T5, EHF (Homo sapiens, UniProt Q9NZC4 1-300); conditions: protein: recombinant; tags: N-terminal GST; dsDNA, one strand shown
T5 sequence: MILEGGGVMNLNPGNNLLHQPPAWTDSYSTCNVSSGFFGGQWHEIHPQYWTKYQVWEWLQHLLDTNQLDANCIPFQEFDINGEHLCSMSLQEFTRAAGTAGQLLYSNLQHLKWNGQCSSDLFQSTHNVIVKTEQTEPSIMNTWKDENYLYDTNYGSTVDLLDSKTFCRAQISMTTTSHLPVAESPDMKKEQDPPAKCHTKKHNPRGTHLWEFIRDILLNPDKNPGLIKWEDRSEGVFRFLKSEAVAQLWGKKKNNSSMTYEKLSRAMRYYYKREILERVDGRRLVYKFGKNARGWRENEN
Summary of the method: as §1

SPI1 = SPI1 (Homo sapiens, UniProt P17947 1-270); conditions: protein: recombinant; tags: N-terminal GST; dsDNA, one strand shown
Summary of the method: as §1

SPIB = SPIB (Homo sapiens, UniProt Q01892 1-262); conditions: protein: recombinant; tags: N-terminal GST; dsDNA, one strand shown
SPIB, sequence (Q01892 whole entry): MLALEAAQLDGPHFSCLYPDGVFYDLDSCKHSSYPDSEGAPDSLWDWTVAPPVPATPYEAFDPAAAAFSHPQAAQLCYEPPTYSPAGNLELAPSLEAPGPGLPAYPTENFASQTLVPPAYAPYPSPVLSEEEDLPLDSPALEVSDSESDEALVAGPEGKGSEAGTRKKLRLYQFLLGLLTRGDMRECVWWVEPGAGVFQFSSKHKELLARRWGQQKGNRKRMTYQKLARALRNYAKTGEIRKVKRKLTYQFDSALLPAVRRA
Summary of the method: as §1

ELK3 = biological target: T6, ELK3 (Homo sapiens, UniProt P41970 1-407); conditions: protein: recombinant; tags: N-terminal GST; dsDNA, one strand shown
T6 sequence: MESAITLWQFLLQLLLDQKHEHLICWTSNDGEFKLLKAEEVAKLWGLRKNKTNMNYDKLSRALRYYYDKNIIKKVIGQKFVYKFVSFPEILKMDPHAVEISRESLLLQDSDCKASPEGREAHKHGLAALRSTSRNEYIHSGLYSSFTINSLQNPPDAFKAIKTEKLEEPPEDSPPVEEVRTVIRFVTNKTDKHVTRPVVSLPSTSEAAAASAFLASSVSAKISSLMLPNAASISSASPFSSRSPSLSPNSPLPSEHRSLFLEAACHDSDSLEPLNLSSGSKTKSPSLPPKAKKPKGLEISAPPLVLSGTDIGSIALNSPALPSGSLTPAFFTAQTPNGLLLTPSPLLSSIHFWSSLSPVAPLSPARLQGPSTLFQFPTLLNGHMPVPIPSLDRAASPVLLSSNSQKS
Summary of the method: as §1

FEV = biological target: T7, FEV (Homo sapiens, UniProt Q99581 1-238); conditions: protein: recombinant; tags: N-terminal GST; dsDNA, one strand shown
T7 sequence: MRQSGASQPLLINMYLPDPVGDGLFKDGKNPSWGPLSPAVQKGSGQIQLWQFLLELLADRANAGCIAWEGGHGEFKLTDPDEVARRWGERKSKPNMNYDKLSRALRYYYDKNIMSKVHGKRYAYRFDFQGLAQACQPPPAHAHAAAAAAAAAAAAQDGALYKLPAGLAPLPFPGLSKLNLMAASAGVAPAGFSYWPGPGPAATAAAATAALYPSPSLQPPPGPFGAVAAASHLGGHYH
Summary of the method: as §1

ETV5 = ETV5 (Homo sapiens, UniProt P41161 1-510); conditions: protein: recombinant; tags: N-terminal GST; dsDNA, one strand shown
ETV5, sequence (P41161 whole entry): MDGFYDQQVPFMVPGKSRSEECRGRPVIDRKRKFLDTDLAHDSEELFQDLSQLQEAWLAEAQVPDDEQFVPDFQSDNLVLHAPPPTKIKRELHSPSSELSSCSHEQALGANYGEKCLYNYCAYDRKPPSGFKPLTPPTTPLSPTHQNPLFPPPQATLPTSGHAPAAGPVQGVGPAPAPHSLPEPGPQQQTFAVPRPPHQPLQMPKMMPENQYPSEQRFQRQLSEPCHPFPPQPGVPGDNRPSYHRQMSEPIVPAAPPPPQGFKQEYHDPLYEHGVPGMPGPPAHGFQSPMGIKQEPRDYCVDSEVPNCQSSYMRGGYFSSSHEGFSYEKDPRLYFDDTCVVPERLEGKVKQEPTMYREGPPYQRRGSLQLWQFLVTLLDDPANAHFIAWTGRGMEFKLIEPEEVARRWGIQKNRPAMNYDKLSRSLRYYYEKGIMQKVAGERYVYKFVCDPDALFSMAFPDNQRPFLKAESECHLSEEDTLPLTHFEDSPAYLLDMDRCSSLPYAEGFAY
Summary of the method: as §1

HSF1 = HSF1 (Homo sapiens, UniProt Q00613 1-529); conditions: protein: recombinant; tags: N-terminal GST; chain copies: 3; dsDNA, one strand shown
HSF1, sequence (Q00613 whole entry): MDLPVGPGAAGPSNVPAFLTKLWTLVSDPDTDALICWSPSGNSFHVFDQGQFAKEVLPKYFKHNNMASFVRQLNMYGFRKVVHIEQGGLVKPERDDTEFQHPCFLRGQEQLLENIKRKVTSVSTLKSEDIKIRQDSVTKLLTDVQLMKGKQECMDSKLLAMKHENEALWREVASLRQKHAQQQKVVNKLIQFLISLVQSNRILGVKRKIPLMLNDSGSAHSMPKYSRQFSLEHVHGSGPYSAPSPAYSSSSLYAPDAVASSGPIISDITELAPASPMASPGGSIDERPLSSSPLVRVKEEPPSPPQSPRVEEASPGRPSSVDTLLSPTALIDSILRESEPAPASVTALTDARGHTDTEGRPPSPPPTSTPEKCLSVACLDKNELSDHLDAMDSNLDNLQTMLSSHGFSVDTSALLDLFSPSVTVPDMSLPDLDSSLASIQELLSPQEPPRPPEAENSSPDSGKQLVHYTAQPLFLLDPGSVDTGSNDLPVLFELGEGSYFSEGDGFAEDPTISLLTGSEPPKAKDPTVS
Summary of the method: as §1

SPIC = biological target: T8, SPIC (Homo sapiens, UniProt Q8N5J4 1-248); conditions: protein: recombinant; tags: N-terminal GST; dsDNA, one strand shown
T8 sequence: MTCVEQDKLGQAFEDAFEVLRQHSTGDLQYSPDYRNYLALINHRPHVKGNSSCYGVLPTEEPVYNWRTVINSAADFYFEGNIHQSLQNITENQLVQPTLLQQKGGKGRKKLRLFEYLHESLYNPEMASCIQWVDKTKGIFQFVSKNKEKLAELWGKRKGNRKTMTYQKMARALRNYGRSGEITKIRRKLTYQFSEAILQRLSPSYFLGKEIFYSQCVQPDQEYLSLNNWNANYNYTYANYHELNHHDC
Summary of the method: as §1

ELF4 = ELF4 (Homo sapiens, UniProt Q99607 1-663); conditions: protein: recombinant; tags: N-terminal GST; dsDNA, one strand shown
ELF4, sequence (Q99607 whole entry): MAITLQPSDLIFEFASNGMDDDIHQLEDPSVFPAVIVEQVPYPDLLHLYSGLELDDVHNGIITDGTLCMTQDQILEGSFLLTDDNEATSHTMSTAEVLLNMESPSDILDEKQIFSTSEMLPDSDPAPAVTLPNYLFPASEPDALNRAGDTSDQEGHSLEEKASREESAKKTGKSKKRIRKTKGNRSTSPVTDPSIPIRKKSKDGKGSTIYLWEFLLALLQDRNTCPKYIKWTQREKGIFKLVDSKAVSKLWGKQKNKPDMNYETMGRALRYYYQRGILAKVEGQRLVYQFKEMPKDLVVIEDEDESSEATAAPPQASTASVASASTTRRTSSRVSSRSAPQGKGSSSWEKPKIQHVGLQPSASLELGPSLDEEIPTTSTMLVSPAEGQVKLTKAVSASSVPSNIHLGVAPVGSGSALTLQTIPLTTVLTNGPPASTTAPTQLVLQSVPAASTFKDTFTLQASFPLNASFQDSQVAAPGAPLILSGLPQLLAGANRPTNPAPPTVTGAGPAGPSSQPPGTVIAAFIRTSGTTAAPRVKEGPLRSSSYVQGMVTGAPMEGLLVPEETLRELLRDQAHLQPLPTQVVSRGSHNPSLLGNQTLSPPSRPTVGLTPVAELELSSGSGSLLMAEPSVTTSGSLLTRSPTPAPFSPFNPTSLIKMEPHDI
Summary of the method: as §1

ELK4 = biological target: T9, ELK4 (Homo sapiens, UniProt P28324-2 1-405); conditions: protein: recombinant; tags: N-terminal GST; dsDNA, one strand shown
T9 sequence: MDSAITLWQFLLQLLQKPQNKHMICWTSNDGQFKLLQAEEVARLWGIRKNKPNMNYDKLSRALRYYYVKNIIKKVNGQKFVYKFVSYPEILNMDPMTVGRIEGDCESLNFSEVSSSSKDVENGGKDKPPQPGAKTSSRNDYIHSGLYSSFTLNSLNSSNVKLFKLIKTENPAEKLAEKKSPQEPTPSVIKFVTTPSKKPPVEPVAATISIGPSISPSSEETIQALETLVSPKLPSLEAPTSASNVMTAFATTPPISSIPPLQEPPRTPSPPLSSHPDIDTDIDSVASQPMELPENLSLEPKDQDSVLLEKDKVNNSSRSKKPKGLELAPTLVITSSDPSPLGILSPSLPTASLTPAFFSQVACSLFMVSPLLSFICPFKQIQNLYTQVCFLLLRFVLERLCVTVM
Summary of the method: as §1

ETV2 = biological target: T10, ETV2 (Homo sapiens, UniProt O00321 1-342); conditions: protein: recombinant; tags: N-terminal GST; dsDNA, one strand shown
T10 sequence: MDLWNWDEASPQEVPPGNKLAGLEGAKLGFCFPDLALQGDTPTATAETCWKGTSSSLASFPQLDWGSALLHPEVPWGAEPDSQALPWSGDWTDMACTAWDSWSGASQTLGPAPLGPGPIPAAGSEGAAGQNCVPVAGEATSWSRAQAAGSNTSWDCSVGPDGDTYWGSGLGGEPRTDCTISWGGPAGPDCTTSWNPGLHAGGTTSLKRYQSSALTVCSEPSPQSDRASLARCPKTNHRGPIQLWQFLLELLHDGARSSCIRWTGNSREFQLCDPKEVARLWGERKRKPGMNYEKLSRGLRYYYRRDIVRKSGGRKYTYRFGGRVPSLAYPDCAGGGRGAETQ
Summary of the method: as §1

ELF3 = biological target: T11, ELF3 (Homo sapiens, UniProt P78545 1-371); conditions: protein: recombinant; tags: N-terminal GST; dsDNA, one strand shown
T11 sequence: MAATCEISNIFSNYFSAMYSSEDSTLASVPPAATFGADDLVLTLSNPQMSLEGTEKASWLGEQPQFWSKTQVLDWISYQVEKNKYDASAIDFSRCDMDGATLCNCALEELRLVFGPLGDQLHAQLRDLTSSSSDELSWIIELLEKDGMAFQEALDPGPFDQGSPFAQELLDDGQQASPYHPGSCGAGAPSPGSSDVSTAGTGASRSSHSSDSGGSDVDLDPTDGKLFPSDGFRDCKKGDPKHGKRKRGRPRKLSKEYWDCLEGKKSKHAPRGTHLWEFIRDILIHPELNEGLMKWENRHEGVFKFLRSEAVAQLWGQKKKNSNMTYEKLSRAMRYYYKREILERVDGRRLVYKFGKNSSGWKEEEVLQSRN
Summary of the method: as §1

CRX = CRX (Homo sapiens, UniProt O43186 1-299); conditions: protein: recombinant; tags: N-terminal GST; dsDNA, one strand shown
CRX, sequence (O43186 whole entry): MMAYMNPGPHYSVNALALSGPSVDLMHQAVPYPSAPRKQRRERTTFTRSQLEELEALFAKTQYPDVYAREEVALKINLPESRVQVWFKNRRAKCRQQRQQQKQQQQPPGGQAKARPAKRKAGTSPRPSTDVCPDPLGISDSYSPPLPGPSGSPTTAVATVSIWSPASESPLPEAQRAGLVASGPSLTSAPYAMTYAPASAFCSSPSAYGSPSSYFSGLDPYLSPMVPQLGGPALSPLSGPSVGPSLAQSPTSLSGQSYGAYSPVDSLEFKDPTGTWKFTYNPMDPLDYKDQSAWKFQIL
Summary of the method: as §1

ETV1 = ETV1 (Homo sapiens, UniProt P50549 1-477); conditions: protein: recombinant; tags: N-terminal GST; dsDNA, one strand shown
ETV1, sequence (P50549 whole entry): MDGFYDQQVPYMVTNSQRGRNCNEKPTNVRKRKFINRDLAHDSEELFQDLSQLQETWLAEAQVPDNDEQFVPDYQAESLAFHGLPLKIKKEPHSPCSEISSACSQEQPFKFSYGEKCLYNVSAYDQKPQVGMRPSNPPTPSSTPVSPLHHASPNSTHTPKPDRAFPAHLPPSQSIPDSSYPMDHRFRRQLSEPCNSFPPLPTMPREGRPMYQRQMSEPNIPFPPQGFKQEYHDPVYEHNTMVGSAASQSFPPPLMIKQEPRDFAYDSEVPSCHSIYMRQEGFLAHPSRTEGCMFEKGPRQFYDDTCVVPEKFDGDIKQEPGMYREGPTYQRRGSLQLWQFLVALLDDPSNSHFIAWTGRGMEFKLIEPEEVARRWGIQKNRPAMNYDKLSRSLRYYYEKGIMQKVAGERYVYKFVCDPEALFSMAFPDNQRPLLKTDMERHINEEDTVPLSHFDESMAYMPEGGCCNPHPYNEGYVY
Summary of the method: as §1

## TCTTTT
FLI1
  binding signal: 1.46 fold enrichment (6-mer frequency, TF over GST control)
ELK1
  binding signal: 1.38 fold enrichment (6-mer frequency, TF over GST control)
GABPA
  binding signal: 1.45 fold enrichment (6-mer frequency, TF over GST control)
ERG
  binding signal: 1.36 fold enrichment (6-mer frequency, TF over GST control)
ELF1
  binding signal: 1.47 fold enrichment (6-mer frequency, TF over GST control)
EHF
  binding signal: 1.53 fold enrichment (6-mer frequency, TF over GST control)
SPI1
  binding signal: 2.09 fold enrichment (6-mer frequency, TF over GST control)
SPIB
  binding signal: 1.61 fold enrichment (6-mer frequency, TF over GST control)
ELK3
  binding signal: 1.51 fold enrichment (6-mer frequency, TF over GST control)
FEV
  binding signal: 1.44 fold enrichment (6-mer frequency, TF over GST control)
ETV5
  binding signal: 1.4 fold enrichment (6-mer frequency, TF over GST control)
HSF1
  binding signal: 1.66 fold enrichment (6-mer frequency, TF over GST control)
SPIC
  binding signal: 1.55 fold enrichment (6-mer frequency, TF over GST control)
ELF4
  binding signal: 1.54 fold enrichment (6-mer frequency, TF over GST control)
ELK4
  binding signal: 1.22 fold enrichment (6-mer frequency, TF over GST control)
ETV2
  binding signal: 1.42 fold enrichment (6-mer frequency, TF over GST control)
ELF3
  binding signal: 1.41 fold enrichment (6-mer frequency, TF over GST control)
CRX
  binding signal: 1.59 fold enrichment (6-mer frequency, TF over GST control)
ETV1
  binding signal: 1.47 fold enrichment (6-mer frequency, TF over GST control)
